Laboratory results taken from PubChem BioAssay (EPA / NIEHS).
Several values for one entry are separate records, joined by “and”; a condition that tells them apart may be missing. Equal values may be shown once. A structure can be active in one record and inactive in another. Activity calls are given as the source filed them. How the source made its calls: active means hit-call score of the fitted dose curve at least 0.9, where 1 is the maximum; inactive means score below 0.9.

Legend:
KRT18 (gene 3875) = assay: BSK_BF4T_Keratin818: BioMAP Diversity Plus: BF4T Assay for Keratin 818 Biomarker Activity (AID 2284266); details: primary human bronchial epithelial cells with fibroblasts
How it was run: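 Keratin 8/18 levels quantified by ELISA after 24 h chemical treatment of bronchial epithelial cell/dermal fibroblast co-cultures, fitted in positive direction relative to DMSO. Parallel SRB staining tracks overt cytotoxicity.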

[1] = BSK_MyoF_SRB: Viability Assessment in the BioMAP Diversity Plus: MyoF Assay (AID 2284267); details: primary human lung fibroblasts;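 further: total protein by SRB absorbance in parallel cultures as cytotoxicity measure; cells assessed 24 h after compound addition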
How it was run: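 Confluent human lung fibroblasts were exposed to test chemicals for 24 h. Parallel wells were then fixed in 10% TCA, stained with 0.1% sulforhodamine B and measured at 560 nm. DMSO served as baseline for curve fitting.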

[2] = read-out: Matrix Metallopeptidase 1 (MMP1), MMP1 (gene 4312); assay: BSK_MyoF_MMP1: BioMAP Diversity Plus: MyoF Assay for Matrix Metallopeptidase 1 (MMP1) Biomarker Activity (AID 2284268); details: primary human lung fibroblasts
How it was run: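 Human lung fibroblasts (MyoF system) exposed to chemical for 24 h in 96-well format; MMP1 biomarker quantified by ELISA, with activity fitted in the positive direction relative to DMSO baseline.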

[3] = read-out: TIMP metallopeptidase inhibitor 1 (TIMP1), TIMP1 (gene 7076); assay: BSK_MyoF_TIMP1: BioMAP Diversity Plus: MyoF Assay for TIMP metallopeptidase inhibitor 1 (TIMP1) Biomarker Activity (AID 2284269); details: primary human lung fibroblasts
How it was run: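 ELISA read-out of TIMP-1 from primary human lung fibroblast cultures 24 h after compound dosing; gain of signal relative to DMSO vehicle baseline defines activity.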

[4] = read-out: Matrix Metallopeptidase 1 (MMP1), MMP1 (gene 4312); assay: BSK_BF4T_MMP1: BioMAP Diversity Plus: BF4T Assay for Matrix Metallopeptidase 1 (MMP1) Biomarker Activity (AID 2284270); details: primary human bronchial epithelial cells with fibroblasts
How it was run: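 MMP-1 quantified by ELISA in primary human bronchial epithelial/dermal fibroblast co-cultures, 24 hours post-dosing, with DMSO as baseline; parallel sulforhodamine B staining (560 nm) tracks overt cytotoxicity.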

[5] = read-out: Matrix Metallopeptidase 3 (MMP3), MMP3 (gene 4314); assay: BSK_BF4T_MMP3: BioMAP Diversity Plus: BF4T Assay for Matrix Metallopeptidase 3 (MMP3) Biomarker Activity (AID 2284271); details: primary human bronchial epithelial cells with fibroblasts
How it was run: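 MMP-3 level read by ELISA after 24 h chemical exposure of bronchial epithelial cell/dermal fibroblast co-cultures, fitted upward relative to DMSO. Parallel cultures stained with 0.1% SRB after TCA fixation gauge overt cytotoxicity.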

[6] = read-out: Tissue plasminogen activator (tPA), PLAT (gene 5327); assay: BSK_BF4T_tPA: BioMAP Diversity Plus: BF4T Assay for Tissue plasminogen activator (tPA) Biomarker Activity (AID 2284272); details: primary human bronchial epithelial cells with fibroblasts
How it was run: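 tPA level quantified by ELISA at 24 h post-treatment in bronchial epithelial/dermal fibroblast co-cultures, gain of signal scored against DMSO baseline. Parallel cultures stained with 0.1% SRB (560 nm) to flag overt cytotoxicity.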

[7] = read-out: Plasminogen Activator Inhibitor-1 (PAI1), SERPINE1 (gene 5054); assay: BSK_BF4T_PAI1: BioMAP Diversity Plus: BF4T Assay for Plasminogen Activator Inhibitor-1 (PAI1) Biomarker Activity (AID 2284273); details: primary human bronchial epithelial cells with fibroblasts
How it was run: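 PAI-1 levels quantified by ELISA 24 h post-dosing in bronchial epithelial cell plus dermal fibroblast cultures. Signal gain referenced to DMSO baseline. Sulforhodamine B total-protein staining of parallel wells checked cytotoxicity.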

[8] = BSK_BF4T_SRB: Viability Assessment in the BioMAP Diversity Plus: BF4T Assay (AID 2284274); details: primary human bronchial epithelial cells with fibroblasts;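 further: measured 24 h after compound addition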
How it was run: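 Cytotoxicity measured as total protein: cells fixed with 10% TCA, stained with 0.1% SRB, read at 560 nm. Bronchial epithelial/dermal fibroblast co-culture, 24 h after dosing, with positive-direction fitting relative to DMSO.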

[9] = read-out: urokinase Plasminogen Activator (uPA), PLAU (gene 5328); assay: BSK_BF4T_uPA: BioMAP Diversity Plus: BF4T Assay for urokinase Plasminogen Activator (uPA) Biomarker Activity (AID 2284275); details: primary human bronchial epithelial cells with fibroblasts
How it was run: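 uPA levels measured by ELISA at 24 hours in BF4T cultures (bronchial epithelial cells plus dermal fibroblasts) and compared with DMSO; cytotoxicity tracked in parallel cultures by sulforhodamine B staining.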

Measured: AC50

CCNS(=O)(=O)C(F)(F)C(F)(F)C(F)(F)C(F)(F)C(F)(F)C(F)(F)C(F)(F)C(F)(F)F
inactive: [2] | [5] | [7] | [9]
active: KRT18 (gene 3875) 15.3 µM and 22.5 µM | [1] 48.8 µM and 50.9 µM | [3] 38.9 µM and 31.6 µM | [4] 30 µM | [6] 7.68 µM and 8.65 µM | [7] 41.2 µM | [8] 44.7 µM and 41.4 µM | [9] 47.3 µM
